This is part of a sample that, as a whole, favours compounds with a hit. Of some 83,000 tested, about 20% had one in any assay.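 Percent growth is the endpoint: 0 to 100 indicates growth inhibition (40 means 60% inhibition), 0 means no net growth, and negative values indicate cell death.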 Activity calls are given as the source filed them. Rule for the calls: active = growth percent below 10; inactive = the rest.
Legend:
Assay in all cases: NCI-60 one-dose screen, 48 h (100 = growth as untreated, 0 = no growth, -100 = all killed)
Conditions in all cases: 10 µM unless noted
SK-MEL-2 melanoma = tested on: SK-MEL-2 melanoma
EKVX NSCLC = tested on: EKVX NSCLC
SN12C renal = tested on: SN12C renal
UO-31 renal = tested on: UO-31 renal
TK-10 renal = tested on: TK-10 renal
ACHN renal = tested on: ACHN renal
CAKI-1 renal = tested on: CAKI-1 renal
A498 renal = tested on: A498 renal
CCRF-CEM leukemia = tested on: CCRF-CEM leukemia
MOLT-4 leukemia = tested on: MOLT-4 leukemia

Measured: growth

CN(C)S(=O)(=O)n1cnc([C@@H]2[C@@H]3C(=O)OC[C@@H]3C[C@]23N=CN(Cc2ccccc2)C3=O)c1
inactive: SK-MEL-2 melanoma 176% | EKVX NSCLC 111% | SN12C renal 104% | UO-31 renal 92.1% | TK-10 renal 112% | ACHN renal 102% | CAKI-1 renal 97.3% | A498 renal 99.5% | CCRF-CEM leukemia 125% | MOLT-4 leukemia 20.7%

CC1=NN(c2cccc(Cl)c2)C(=O)/C1=C\c1cn(CC(O)CN2CCCCC2)c2ccccc12 (stereo not given)
inactive: SK-MEL-2 melanoma 73.8% | EKVX NSCLC 88% | SN12C renal 66.3% | UO-31 renal 67% | TK-10 renal 71.7% | ACHN renal 38.6% | CAKI-1 renal 24% | A498 renal 80.2% | CCRF-CEM leukemia 41.9% | MOLT-4 leukemia 48.3%

C=C1C(=O)O[C@H]2[C@H]1CC/C(COC(=O)NCc1ccc(Cn3c(=O)sn(CCCCl)c3=O)cc1)=C\CC[C@@]1(C)O[C@@H]21
inactive: SK-MEL-2 melanoma 49% | EKVX NSCLC 57.1% | SN12C renal 18.5% | UO-31 renal 11% | CAKI-1 renal 27.7% | A498 renal 104%
active: TK-10 renal -65.2% | ACHN renal -57.7% | CCRF-CEM leukemia -38% | MOLT-4 leukemia -31.7%

C=C1C(=O)O[C@H]2[C@H]1CC/C(COC(=O)/C=C/C(=O)NCc1ccc(Cn3c(=O)sn(-c4ccccc4)c3=O)cc1)=C\CC[C@@]1(C)O[C@@H]21
inactive: EKVX NSCLC 52.3% | UO-31 renal 17.9% | CAKI-1 renal 35.5% | A498 renal 97.1%
active: SK-MEL-2 melanoma -13.6% | SN12C renal -43.7% | TK-10 renal -38.6% | ACHN renal -47.3% | CCRF-CEM leukemia -30.6% | MOLT-4 leukemia -27.7%

Nc1ccc2c(S(=O)(=O)O)ccc(S(=O)(=O)O)c2c1
inactive: SK-MEL-2 melanoma 103% | EKVX NSCLC 103% | SN12C renal 95.3% | UO-31 renal 81.6% | TK-10 renal 108% | ACHN renal 96.4% | CAKI-1 renal 95.6% | A498 renal 116% | CCRF-CEM leukemia 56.5% | MOLT-4 leukemia 80.3%

CCC(O)(C(c1ccccc1)c1ccccn1)C(c1ccccc1)c1ccccn1 (stereo not given)
inactive: SK-MEL-2 melanoma 97.5% | EKVX NSCLC 97.7% | SN12C renal 110% | UO-31 renal 84.3% | TK-10 renal 107% | ACHN renal 95.2% | CAKI-1 renal 90.3% | A498 renal 96.7% | CCRF-CEM leukemia 114% | MOLT-4 leukemia 87%

O=C1CC(c2ccc3c(c2)OCO3)Nc2cc3c(cc21)OCO3 (stereo not given)
inactive: SK-MEL-2 melanoma 11.7% | EKVX NSCLC 36.2% | SN12C renal 22.7% | UO-31 renal 52.6% | TK-10 renal 34.6% | ACHN renal 45.8% | CAKI-1 renal 43.4% | MOLT-4 leukemia 26%
active: A498 renal -17.4% | CCRF-CEM leukemia 9.73%

CCOC(=O)c1nnn(-c2ccccc2)c1C1=CN(C)CCC1
inactive: SK-MEL-2 melanoma 103% | EKVX NSCLC 99% | SN12C renal 106% | UO-31 renal 82% | TK-10 renal 96.6% | ACHN renal 100% | CAKI-1 renal 97.8% | A498 renal 101% | CCRF-CEM leukemia 109% | MOLT-4 leukemia 97.3%

CN=C1C=CC(=C(c2ccc(N(C)C)cc2)c2ccc(N(C)C)cc2)C=C1
active: SK-MEL-2 melanoma -52.4% | EKVX NSCLC 3.72% | SN12C renal -32.1% | UO-31 renal -14.2% | TK-10 renal -53% | ACHN renal -53.4% | CAKI-1 renal 9.65% | A498 renal -27.4% | CCRF-CEM leukemia 3.67% | MOLT-4 leukemia 3.36%

CCCCCCNc1cc(C)nc2ccc(OC)cc12
inactive: SK-MEL-2 melanoma 73.7% | EKVX NSCLC 65.7% | SN12C renal 67.9% | UO-31 renal 40.4% | TK-10 renal 80.4% | ACHN renal 76.4% | CAKI-1 renal 70.9% | A498 renal 22% | CCRF-CEM leukemia 60.7% | MOLT-4 leukemia 50.4%

O=C1C(Cl)C(c2ccccc2Cl)N1n1cnnc1 (stereo not given)
inactive: SK-MEL-2 melanoma 102% | EKVX NSCLC 99.8% | SN12C renal 100% | UO-31 renal 83.3% | TK-10 renal 102% | ACHN renal 96.8% | CAKI-1 renal 85.6% | A498 renal 93.9% | CCRF-CEM leukemia 98.6% | MOLT-4 leukemia 101%

CSc1nc2sc3cc(Cl)ccc3n2c(=N)c1C#N
inactive: SK-MEL-2 melanoma 87.3% | EKVX NSCLC 81.9% | SN12C renal 89.5% | UO-31 renal 75.2% | TK-10 renal 83.8% | ACHN renal 78.9% | CAKI-1 renal 69.9% | A498 renal 98% | CCRF-CEM leukemia 88.6% | MOLT-4 leukemia 15.7%

CCCCCCCC/C=C\CCCCCCCC(=O)Oc1cccc2cccnc12
active: CAKI-1 renal -0.06%
inactive: SK-MEL-2 melanoma 140% | EKVX NSCLC 95.1% | SN12C renal 88.9% | UO-31 renal 88.3% | TK-10 renal 120% | ACHN renal 103% | A498 renal 121% | CCRF-CEM leukemia 96.3% | MOLT-4 leukemia 80.3%
